Reference: the supplement of paper PMC11732987, “Enantioselective OTUD7B fragment discovery through chemoproteomics screening and high-throughput optimisation” (Communications Chemistry, 2025)

Key:
Test in all cases: log2 ratio of Biotin-Ahx-Ub-VS probe labelling (fragment/DMSO); higher = less target engagement (more negative = stronger competition), active = hit call of the paper (q ≤ 0.05, log2 ratio ≤ -1)
Settings in all cases: compound concentration: 200 uM; treatment time: 3 h
USP34 = USP34 (UniProt Q70CQ2)
Summary of the method: (§1)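 Each value is an average log2 ratio of fragment to vehicle, tested by unpaired t-test. The underlying Spectronaut label-free quantities were global-median-normalised, and only proteins with ≥2 unique peptides were included. Triplicate HEK293T lysate samples (495 µg) were exposed to fragment at 200 µM or vehicle for 3 h, then to Biotin-Ahx-Ub-VS at 0.5 µM final for 1 h, before NeutrAvidin enrichment of labelled DUBs, LysC and trypsin digestion, and diaPASEF LC-MS/MS.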

USP36 = molecular target: T1, USP36 (UniProt Q9P275)
T1 sequence (whole entry): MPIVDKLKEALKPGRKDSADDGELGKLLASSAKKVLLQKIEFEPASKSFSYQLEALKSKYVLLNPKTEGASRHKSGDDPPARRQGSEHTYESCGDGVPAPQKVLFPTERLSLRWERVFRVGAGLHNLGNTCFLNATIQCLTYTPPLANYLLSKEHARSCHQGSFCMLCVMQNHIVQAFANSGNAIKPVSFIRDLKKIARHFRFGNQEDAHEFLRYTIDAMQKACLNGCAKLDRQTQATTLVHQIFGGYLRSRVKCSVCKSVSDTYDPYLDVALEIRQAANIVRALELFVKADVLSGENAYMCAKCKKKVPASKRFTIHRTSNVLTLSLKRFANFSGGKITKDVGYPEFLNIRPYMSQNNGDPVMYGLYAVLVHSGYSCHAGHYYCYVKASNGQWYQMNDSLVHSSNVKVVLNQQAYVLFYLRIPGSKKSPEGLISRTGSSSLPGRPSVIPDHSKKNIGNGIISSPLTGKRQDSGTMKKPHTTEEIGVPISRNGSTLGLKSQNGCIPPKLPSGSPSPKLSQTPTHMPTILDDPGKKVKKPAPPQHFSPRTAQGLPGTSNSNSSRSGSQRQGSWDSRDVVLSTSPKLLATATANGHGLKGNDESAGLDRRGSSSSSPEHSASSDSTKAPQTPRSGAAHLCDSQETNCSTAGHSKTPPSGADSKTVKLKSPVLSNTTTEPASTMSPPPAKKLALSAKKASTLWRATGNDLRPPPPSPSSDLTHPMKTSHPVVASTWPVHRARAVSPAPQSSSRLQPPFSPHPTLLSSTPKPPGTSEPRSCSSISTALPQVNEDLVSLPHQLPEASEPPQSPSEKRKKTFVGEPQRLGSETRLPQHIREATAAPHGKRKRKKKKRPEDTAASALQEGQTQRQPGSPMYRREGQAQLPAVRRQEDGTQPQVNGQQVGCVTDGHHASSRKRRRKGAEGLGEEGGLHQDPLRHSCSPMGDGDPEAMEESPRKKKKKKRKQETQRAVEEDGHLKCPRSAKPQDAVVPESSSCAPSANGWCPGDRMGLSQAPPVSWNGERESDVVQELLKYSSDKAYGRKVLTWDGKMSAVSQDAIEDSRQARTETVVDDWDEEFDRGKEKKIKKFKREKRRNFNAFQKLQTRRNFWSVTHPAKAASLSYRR
Summary of the method: as §1

USP38 = molecular target: T2, USP38 (UniProt Q8NB14)
T2 sequence (whole entry): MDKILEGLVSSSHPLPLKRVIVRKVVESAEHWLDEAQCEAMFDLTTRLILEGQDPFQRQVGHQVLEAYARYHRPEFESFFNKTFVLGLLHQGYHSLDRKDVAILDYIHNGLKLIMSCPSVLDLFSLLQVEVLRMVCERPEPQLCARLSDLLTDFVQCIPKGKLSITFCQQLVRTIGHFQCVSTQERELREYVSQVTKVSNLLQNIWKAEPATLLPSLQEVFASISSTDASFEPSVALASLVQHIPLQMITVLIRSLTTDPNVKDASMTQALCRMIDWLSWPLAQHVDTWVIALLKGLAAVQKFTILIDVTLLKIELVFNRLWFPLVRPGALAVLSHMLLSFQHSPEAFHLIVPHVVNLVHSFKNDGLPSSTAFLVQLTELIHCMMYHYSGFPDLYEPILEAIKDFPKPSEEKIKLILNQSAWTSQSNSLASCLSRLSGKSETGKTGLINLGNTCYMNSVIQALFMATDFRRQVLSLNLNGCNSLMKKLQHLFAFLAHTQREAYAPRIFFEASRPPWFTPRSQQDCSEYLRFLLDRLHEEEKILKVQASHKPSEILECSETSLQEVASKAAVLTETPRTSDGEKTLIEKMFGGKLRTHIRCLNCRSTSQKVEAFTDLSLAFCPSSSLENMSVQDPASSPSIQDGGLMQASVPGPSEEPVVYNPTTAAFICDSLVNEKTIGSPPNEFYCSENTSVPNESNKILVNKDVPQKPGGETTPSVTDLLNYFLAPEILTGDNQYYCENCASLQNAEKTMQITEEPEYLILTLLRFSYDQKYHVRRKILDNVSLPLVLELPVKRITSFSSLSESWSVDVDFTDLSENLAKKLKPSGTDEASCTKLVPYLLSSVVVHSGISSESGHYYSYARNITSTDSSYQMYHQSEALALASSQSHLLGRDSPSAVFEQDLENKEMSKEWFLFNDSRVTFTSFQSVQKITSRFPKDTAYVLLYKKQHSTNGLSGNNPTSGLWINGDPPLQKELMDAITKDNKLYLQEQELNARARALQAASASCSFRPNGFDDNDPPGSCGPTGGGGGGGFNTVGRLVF
Summary of the method: as §1

USP39 = molecular target: T3, USP39 (UniProt Q53GS9)
T3 sequence (whole entry): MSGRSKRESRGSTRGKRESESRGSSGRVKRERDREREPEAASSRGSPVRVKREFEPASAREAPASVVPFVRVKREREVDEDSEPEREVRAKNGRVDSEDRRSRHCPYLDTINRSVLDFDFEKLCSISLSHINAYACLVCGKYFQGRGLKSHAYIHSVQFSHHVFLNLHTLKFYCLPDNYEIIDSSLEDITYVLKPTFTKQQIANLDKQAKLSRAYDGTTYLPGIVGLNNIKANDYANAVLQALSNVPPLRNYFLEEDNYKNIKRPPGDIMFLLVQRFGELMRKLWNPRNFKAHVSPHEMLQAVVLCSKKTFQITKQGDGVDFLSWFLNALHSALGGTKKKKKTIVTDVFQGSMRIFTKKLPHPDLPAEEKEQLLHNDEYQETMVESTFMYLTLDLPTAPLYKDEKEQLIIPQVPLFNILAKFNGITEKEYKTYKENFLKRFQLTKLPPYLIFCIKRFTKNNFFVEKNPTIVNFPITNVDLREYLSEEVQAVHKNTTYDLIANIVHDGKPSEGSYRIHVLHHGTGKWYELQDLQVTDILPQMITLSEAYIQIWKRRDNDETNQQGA
Summary of the method: as §1

USP4 = molecular target: T4, USP4 (UniProt Q13107)
T4 sequence (whole entry): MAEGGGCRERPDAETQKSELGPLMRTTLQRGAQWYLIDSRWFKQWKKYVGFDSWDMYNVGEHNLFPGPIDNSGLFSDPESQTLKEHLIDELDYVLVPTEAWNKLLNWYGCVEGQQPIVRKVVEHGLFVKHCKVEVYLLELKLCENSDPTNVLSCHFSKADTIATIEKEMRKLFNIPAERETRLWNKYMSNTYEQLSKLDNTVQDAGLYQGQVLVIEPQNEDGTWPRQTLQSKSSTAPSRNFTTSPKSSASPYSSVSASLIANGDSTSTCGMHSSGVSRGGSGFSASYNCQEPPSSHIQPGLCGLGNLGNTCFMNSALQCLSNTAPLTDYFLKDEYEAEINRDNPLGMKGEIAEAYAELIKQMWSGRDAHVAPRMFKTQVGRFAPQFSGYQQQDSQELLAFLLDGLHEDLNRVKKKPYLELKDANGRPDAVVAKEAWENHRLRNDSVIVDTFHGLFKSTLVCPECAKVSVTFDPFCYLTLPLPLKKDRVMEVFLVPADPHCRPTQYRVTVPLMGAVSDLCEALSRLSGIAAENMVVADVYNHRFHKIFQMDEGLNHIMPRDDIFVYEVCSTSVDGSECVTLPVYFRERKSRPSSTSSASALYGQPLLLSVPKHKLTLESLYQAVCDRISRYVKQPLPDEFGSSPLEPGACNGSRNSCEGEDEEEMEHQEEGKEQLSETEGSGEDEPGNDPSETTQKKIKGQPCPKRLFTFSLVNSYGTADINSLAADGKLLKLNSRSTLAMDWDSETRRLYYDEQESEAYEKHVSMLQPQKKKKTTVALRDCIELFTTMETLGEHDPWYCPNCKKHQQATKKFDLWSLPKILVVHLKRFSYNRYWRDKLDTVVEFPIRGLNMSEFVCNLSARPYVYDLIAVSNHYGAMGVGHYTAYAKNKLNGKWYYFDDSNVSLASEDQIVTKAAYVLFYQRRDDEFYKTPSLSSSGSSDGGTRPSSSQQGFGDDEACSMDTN
Summary of the method: as §1

Measured: log2 ratio of Biotin-Ahx-Ub-VS probe labelling

Sequence of USP34 (Q70CQ2 whole entry, the tested form may be a part): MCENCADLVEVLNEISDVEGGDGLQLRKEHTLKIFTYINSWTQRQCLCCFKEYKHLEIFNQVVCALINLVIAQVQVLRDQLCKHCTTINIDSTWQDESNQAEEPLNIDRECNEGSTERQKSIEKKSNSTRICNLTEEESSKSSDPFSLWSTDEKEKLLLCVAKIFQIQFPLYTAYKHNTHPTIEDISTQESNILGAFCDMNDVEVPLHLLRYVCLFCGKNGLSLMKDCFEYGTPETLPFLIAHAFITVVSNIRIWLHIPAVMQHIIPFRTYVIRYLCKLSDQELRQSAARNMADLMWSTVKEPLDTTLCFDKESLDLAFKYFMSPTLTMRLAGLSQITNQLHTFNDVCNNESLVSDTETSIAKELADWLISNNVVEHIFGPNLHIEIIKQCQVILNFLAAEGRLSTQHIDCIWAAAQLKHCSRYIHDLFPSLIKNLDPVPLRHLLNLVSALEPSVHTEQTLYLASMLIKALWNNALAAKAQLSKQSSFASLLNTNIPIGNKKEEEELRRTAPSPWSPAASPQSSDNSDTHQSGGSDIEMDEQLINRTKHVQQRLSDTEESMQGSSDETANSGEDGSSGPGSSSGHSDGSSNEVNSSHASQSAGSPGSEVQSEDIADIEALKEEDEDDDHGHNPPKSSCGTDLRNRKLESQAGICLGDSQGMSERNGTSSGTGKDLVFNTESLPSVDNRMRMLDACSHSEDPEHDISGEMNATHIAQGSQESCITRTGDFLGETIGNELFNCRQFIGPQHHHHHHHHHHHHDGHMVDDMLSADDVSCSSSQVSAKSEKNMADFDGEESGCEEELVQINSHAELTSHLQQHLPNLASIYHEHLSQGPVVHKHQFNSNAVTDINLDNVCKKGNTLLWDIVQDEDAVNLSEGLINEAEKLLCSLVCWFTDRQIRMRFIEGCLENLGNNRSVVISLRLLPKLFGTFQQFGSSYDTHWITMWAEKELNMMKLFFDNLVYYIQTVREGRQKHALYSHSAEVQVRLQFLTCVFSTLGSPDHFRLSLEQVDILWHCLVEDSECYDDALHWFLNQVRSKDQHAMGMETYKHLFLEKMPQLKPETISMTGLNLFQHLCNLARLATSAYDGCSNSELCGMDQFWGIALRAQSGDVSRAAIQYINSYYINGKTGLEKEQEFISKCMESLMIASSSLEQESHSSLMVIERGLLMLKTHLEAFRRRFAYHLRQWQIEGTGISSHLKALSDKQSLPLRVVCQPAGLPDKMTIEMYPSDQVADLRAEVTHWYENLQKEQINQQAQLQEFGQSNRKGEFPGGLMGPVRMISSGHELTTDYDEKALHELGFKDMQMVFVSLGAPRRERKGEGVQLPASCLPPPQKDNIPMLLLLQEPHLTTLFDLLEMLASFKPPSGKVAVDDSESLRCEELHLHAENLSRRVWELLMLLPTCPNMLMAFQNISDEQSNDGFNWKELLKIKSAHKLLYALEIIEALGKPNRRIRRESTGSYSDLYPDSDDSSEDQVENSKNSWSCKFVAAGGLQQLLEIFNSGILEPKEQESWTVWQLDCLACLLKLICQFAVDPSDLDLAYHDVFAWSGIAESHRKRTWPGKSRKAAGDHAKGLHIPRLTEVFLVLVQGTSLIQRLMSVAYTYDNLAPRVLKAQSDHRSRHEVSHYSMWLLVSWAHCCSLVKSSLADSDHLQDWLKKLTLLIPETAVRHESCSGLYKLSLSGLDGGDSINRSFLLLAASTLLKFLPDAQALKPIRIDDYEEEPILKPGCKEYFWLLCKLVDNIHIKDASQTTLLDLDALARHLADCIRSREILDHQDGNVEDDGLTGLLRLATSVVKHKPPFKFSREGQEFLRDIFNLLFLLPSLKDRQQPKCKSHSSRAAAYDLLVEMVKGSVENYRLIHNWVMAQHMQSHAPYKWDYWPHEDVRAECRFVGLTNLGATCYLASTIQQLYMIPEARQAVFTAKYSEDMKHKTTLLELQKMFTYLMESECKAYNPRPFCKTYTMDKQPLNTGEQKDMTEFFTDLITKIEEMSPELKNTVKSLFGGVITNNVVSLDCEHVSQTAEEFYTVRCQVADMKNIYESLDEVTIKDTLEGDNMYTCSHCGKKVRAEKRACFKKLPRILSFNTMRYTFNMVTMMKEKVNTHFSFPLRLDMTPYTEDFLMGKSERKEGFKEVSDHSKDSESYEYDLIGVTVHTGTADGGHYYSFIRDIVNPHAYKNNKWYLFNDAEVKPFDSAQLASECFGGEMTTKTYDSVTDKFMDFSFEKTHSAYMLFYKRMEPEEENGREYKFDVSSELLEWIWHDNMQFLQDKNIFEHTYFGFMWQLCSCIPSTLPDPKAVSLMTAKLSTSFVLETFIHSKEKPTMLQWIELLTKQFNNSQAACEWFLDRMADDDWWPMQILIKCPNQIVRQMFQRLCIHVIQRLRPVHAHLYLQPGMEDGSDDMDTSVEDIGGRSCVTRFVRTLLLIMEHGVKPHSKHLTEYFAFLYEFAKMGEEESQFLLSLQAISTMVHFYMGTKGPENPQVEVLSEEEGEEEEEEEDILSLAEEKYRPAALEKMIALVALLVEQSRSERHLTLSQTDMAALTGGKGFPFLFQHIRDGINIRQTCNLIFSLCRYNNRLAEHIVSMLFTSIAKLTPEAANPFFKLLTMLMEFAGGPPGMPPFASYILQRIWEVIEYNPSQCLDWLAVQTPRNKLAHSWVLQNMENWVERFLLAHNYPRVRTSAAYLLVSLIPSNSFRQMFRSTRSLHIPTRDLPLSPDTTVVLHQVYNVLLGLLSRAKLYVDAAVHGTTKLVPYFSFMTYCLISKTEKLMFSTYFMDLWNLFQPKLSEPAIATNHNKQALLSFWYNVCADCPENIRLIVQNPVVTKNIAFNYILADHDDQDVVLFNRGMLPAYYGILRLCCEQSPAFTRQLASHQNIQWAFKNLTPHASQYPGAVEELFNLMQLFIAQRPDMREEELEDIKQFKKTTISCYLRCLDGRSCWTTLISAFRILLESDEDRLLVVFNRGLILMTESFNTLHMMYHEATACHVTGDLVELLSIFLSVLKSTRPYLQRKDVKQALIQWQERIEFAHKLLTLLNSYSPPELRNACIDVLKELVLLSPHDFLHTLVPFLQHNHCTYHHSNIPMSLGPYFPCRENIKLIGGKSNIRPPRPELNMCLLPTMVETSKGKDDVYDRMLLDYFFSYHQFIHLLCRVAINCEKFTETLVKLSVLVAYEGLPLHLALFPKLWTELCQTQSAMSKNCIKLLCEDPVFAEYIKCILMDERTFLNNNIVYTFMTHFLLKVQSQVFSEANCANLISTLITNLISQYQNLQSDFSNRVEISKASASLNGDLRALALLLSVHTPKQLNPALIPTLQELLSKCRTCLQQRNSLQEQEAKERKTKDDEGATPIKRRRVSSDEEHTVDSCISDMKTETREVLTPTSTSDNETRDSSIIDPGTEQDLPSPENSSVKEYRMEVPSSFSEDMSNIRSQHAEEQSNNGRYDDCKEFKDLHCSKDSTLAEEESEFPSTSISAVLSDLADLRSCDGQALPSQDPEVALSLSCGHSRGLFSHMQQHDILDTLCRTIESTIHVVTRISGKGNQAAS

O=C(CCl)Nc1ccc(Cl)c(F)c1
inactive: USP34 -0.317 | USP36 -0.136 | USP38 -0.0529 | USP39 4.5e-05 | USP4 -0.159
